This is a sample that favours compounds with a hit; in the whole collection about 11% have one here.
PI5P4Ka inh: inhibitors of human PI5P4K alpha | max response, % | PI5P4Kalpha enzyme, ADP-Glo luminescence, 60 min; active compounds read low | 1.2% of 330,000 active; active means max response of -50% or lower; inconclusive means between -30% and -50%; inactive means -30% or higher; further: value at the top dose of about 77 µM; on the % scale 0 is the no-effect control and ±100 the full control effect
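Reactions run in 0.038 M HEPES pH 7.4, 0.28 mM EGTA, 0.1% CHAPS and 5% DMSO, with PI5P4Kalpha, substrate, compound and 5 microM ATP final, one hour at room temperature. Readout is ADP-Glo luminescence.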
JMJD2A Tudor inh: blocks the human JMJD2A Tudor domain; AID 504339; Potency, µM (top dose mostly 114 µM), inactives show top-dose activity change, negative = inhibition, actives largely listed as inhibitors; AlphaScreen JMJD2A-Tudor / H3K4me3 peptide binding; 4.4% of 390,000 active; further: potency means the concentration at half of the fitted maximal effect; on the % scale 0 is the no-effect control and ±100 the full control effect; nearly all actives have a fitted effect of over 50% in size
G9a inh: blocks human histone lysine methyltransferase G9a | Potency, µM (titrated, usually from 102 µM), inactives show at the top dose activity, negative = inhibition, hits mostly inhibitors | Q96KQ7 | 8.8% of 350,000 active | AID 504332 | G9a H3K9 monomethylation, AlphaScreen, 2 h; further: potency means the concentration at half of the fitted maximal effect; on the % scale 0 is the no-effect control and ±100 the full control effect; nearly all actives have a fitted effect of over 75% in size
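Readings reflect AlphaScreen signal from monomethyl-H3K9 antibody detection. HMT at 20 nM; substrate b-H3K9 500 nM; cofactor SAM 20 uM; 2 h RT reaction; compounds tested as titrations in qHTS with 15 min preincubation.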
HP1b chromo inh: blocks HP1-beta chromodomain binding to methylated histone tails | P83916 | AlphaScreen HP1-beta / biotin-H3K9me3 peptide binding | Potency, µM (titrated, usually from 114 µM), inactives show at the top dose activity change, negative = inhibition, usual class: inhibitors | 0.56% of 390,000 active | AID 540317; further: potency means the concentration at half of the fitted maximal effect; nearly all actives have a fitted effect of over 70% in size
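Compound inhibition of the preformed complex between 50 nM HP1-beta and 50 nM biotinylated H3K9me3 peptide was read by AlphaScreen. Buffer was PBS pH 7.4 with 0.01% Tween-20. Incubations ran 30 min at room temperature, with 10 ug/mL donor/acceptor beads.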
L3MBTL1 inh: inhibitors of human L3MBTL1; AlphaScreen L3MBTL1–H3K9me1 peptide binding; Q9Y468; 0.66% of 230,000 active; AID 485360; Potency, µM (highest dose often 57.1 µM), for the others: top-dose activity, negative = inhibition, hits mostly inhibitors; further: potency means the concentration at half of the fitted maximal effect; on the % scale 0 is the no-effect control and ±100 the full control effect; nearly all actives have a fitted effect of over 60% in size
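AlphaScreen proximity signal between nickel-chelate acceptor and streptavidin donor beads (final 10 ug/mL) reports binding of 50 nM L3MBTL1 to 75 nM biotin-H3 K9me1 peptide; complex incubated with compounds 30 min at room temperature; cefsulodin titration as control.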
BAZ2B inh: inhibitors of human BAZ2B bromodomain. Q9UIF8. AlphaScreen BAZ2B-H3K14Ac peptide displacement. Potency, µM (series often up to 114 µM), inactives show at the top dose activity change, negative = inhibition, hits mostly inhibitors. 4.4% of 360,000 active; further: potency means the concentration at half of the fitted maximal effect; on the % scale 0 is the no-effect control and ±100 the full control effect; nearly all actives have a fitted effect of over 60% in size
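Compounds, titrated to a top concentration of 110 uM, were incubated 30 min at room temperature with preformed BAZ2B/acetyl-K14 H3 peptide complex (50 nM each). Proximity signal was measured by AlphaScreen after 20 min with beads.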
Numbers without * were called inactive; [ ] = remark or other dose. Unless noted, the call rests on the fitted dose curve; in most records, active means well fitted inhibition curve with a large enough effect; inconclusive means small, poorly fitted or top-dose-only effect; inactive means no such curve, though single readings can be large or run the other way.

`N#CC1=C(N)n2c(s/c(=C\c3cccs3)c2=O)=C(C#N)C1c1cccs1` (stereo not given) gave PI5P4Ka inh -56.2*, JMJD2A Tudor inh -19.3%, G9a inh 35.5µM*, HP1b chromo inh 19.8%, L3MBTL1 inh -7.1% and BAZ2B inh -4.3%.
Screening COc1cc(OC)c(-c2nn3c(-c4cc(C)[nH]n4)nnc3s2)cc1OC returned JMJD2A Tudor inh -19.2%[57.1 µM] and HP1b chromo inh 17.2%[57 µM].
CCOC(=O)C(C)Sc1nc2c(c(=O)[nH]c(=O)n2C)n1C/C=C(/C)Cl (stereo not given) was read as PI5P4Ka inh inconclusive, JMJD2A Tudor inh inconclusive, G9a inh 7.08µM*, HP1b chromo inh -80.1%, L3MBTL1 inh -6.5% and BAZ2B inh -5.0%.
`CCN(CC)c1ccc(/C=C2/C(=O)ON=C2C)cc1` gave PI5P4Ka inh -1.3, JMJD2A Tudor inh 44.7µM*, G9a inh 44.7µM*, HP1b chromo inh inconclusive, L3MBTL1 inh -16.8% and BAZ2B inh 39.8µM*.
For CCc1ccc2[nH]c(C(=O)Nc3ccc(Br)c(C)n3)cc2c1 the results were PI5P4Ka inh 4.4, JMJD2A Tudor inh -25.3%, G9a inh 44.7µM*, HP1b chromo inh 35.9% and BAZ2B inh -20.4%.
Screening CC1(c2ccc(Cl)cc2)NC(=O)N(CC(=O)Nc2ccc(F)cc2)C1=O (stereo not given) returned PI5P4Ka inh 15.6, JMJD2A Tudor inh -11.0%, G9a inh 11.9%[59 µM], HP1b chromo inh -0.7% and BAZ2B inh -0.1%.
For CCOC(=O)N1CCC(Nc2c(NCCCN(CC)c3cccc(C)c3)c(=O)c2=O)CC1 the results were PI5P4Ka inh 1.8, JMJD2A Tudor inh inconclusive, G9a inh 50.1µM*, HP1b chromo inh -8.1% and BAZ2B inh inconclusive.
COc1ccccc1/C=c1\sc2nc(-c3ccccc3OC)nn2c1=O was read as PI5P4Ka inh 9.2, JMJD2A Tudor inh -13.2%, HP1b chromo inh 17.2%, L3MBTL1 inh -4.7% and BAZ2B inh -25.8%.
CCc1cc2c(=O)[nH]c(-c3ccccn3)nc2s1 was read as PI5P4Ka inh -8.0, JMJD2A Tudor inh 25.1µM*, G9a inh 25.7%[59 µM], HP1b chromo inh 36.4%, L3MBTL1 inh inconclusive and BAZ2B inh 28.2µM*.
`O=S(=O)(Nc1cccc(Cl)c1)c1ccc2oc(=S)[nH]c2c1` gave PI5P4Ka inh -23.0, JMJD2A Tudor inh 20µM*, G9a inh 25.1µM*, HP1b chromo inh -15.1% and L3MBTL1 inh -1.5%.
`Cc1nc(-c2ccc(S(=O)(=O)N3CCCN(CCc4ccccc4)CC3)s2)cs1` gave PI5P4Ka inh 0.0, JMJD2A Tudor inh inconclusive, G9a inh 50.1µM*, HP1b chromo inh -8.3%, L3MBTL1 inh -11.8% and BAZ2B inh 56.2µM*.
Screening COC(=O)C(C(C)C)N1CC(=O)c2ccccc2S1(=O)=O (stereo not given) returned JMJD2A Tudor inh -11.0% and HP1b chromo inh 61.1%.
For COc1ccc(CCNC(=O)CN2CCC(C)CC2)cc1OC the results were PI5P4Ka inh 3.4, JMJD2A Tudor inh inconclusive, G9a inh inconclusive, HP1b chromo inh inconclusive and BAZ2B inh 56.2µM*.
CC(C)(C)c1c(Cl)c(O)c(-c2ccccc2)c(=O)n1-c1ccccc1 was read as PI5P4Ka inh 3.4, JMJD2A Tudor inh 50.1µM*, HP1b chromo inh inconclusive, L3MBTL1 inh 31.6µM* and BAZ2B inh 17.8µM*.
Screening O=C1/C(=C\c2cccnc2)CCc2ccccc21 returned PI5P4Ka inh 0.9, JMJD2A Tudor inh -15.8%, G9a inh -11.8%, HP1b chromo inh 29.2%, L3MBTL1 inh 0.8% and BAZ2B inh 0.9%.
COc1ccc(/C(O)=C2/C(=O)C(=O)N(CC3CCCO3)C2c2cccc(OC)c2)cc1 (stereo not given) was read as JMJD2A Tudor inh -34.3%, G9a inh -35.4%[59 µM], HP1b chromo inh 23.4%, L3MBTL1 inh -1.8% and BAZ2B inh -12.5%.
`Cc1ccc(N=Nc2cc(C)ccc2O)c(C)c1` gave PI5P4Ka inh 36.4, JMJD2A Tudor inh 44.7µM*, G9a inh 7.94µM*, HP1b chromo inh inconclusive and BAZ2B inh 5.62µM*.
`Cc1ccc(CN(Cc2cc3cc(C)ccc3[nH]c2=O)Cc2nnnn2Cc2ccccc2)cc1` gave JMJD2A Tudor inh -12.3%[57.1 µM] and HP1b chromo inh 2.6%[57 µM].
For COc1cccc(-c2nn3c(=O)cc(CN4CCN(S(=O)(=O)c5ccc(C)cc5)CC4)nc3s2)c1 the results were JMJD2A Tudor inh -7.1%, G9a inh 0.9%[59 µM], HP1b chromo inh 26.3%[57 µM] and BAZ2B inh 1.0%.
COc1cccc(C2/C(=C(\O)c3ccc4c(c3)OCCO4)C(=O)C(=O)N2CC2CCCO2)c1 (stereo not given) was read as PI5P4Ka inh 6.2, JMJD2A Tudor inh 22.4µM*, G9a inh inconclusive, HP1b chromo inh 5.5% and BAZ2B inh -28.7%.
`Cc1cc(C)nc(N/N=C/c2ccccc2OCc2cccc(Br)c2)n1` gave PI5P4Ka inh 17.0, JMJD2A Tudor inh -35.9%, G9a inh 13.7%[59 µM], HP1b chromo inh -2.4%, L3MBTL1 inh -4.6% and BAZ2B inh -10.4%.
`CCOC(=O)c1oc2c(c1C)-c1nn(Cc3ccc(Cl)cc3)cc1CC2` gave JMJD2A Tudor inh -6.4%, G9a inh -2.3%[59 µM], HP1b chromo inh 47.7% and BAZ2B inh -2.7%.
`C[C@H]1O[C@@H](n2cc(F)c(=O)[nH]c2=O)[C@H](O)[C@H]1O` gave G9a inh 1.3%[59 µM].
`CC(C)(C)NCCCCOc1ccccc1F` gave JMJD2A Tudor inh -9.3%, G9a inh -26.2%[12.7 µM], HP1b chromo inh 7.6% and BAZ2B inh -25.2%.
`CC(C)c1ccc2oc(-c3ccc(NC(=O)c4ncn[nH]4)cc3)nc2c1` gave JMJD2A Tudor inh 39.8µM*, G9a inh 5.5%[12.7 µM], HP1b chromo inh 11.7%, L3MBTL1 inh inconclusive and BAZ2B inh 35.5µM*.
`CC(C(=O)O)N1C(=O)/C(=C/C=C/c2ccco2)SC1=S` (stereo not given) gave PI5P4Ka inh -101.1*, JMJD2A Tudor inh 3.16µM*, G9a inh 3.16µM*, HP1b chromo inh inconclusive, L3MBTL1 inh 1.12µM* and BAZ2B inh 2.51µM*.

Source: PubChem (National Center for Advancing Translational Sciences (NCATS))
